Compound activity: PubChem, several laboratories
Hits are enriched below; roughly 2.5% of the tested compounds scored in any of these assays.
V-ATPase pHluor: regulators of yeast V-ATPase proton pumping, primary screen, pHLuorin cytosolic pH fluorescence; 0.37% of 350,000 active; S. cerevisiae; response, % at 10 µM; in the data active = response mostly above about 7.3%, no sharp cut-off; inactive = mostly below about 5.4%; note: actives read high
Efflux pump inh: inhibitors of Candida efflux pumps in yeast, primary screen, S. cerevisiae, Nile Red, multiplex; S. cerevisiae Candida pump triplex; inhibition, % at 10 µM; 0.44% of 330,000 active; AID 485275, 2010;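 active = plate passing quality check with inhibition over a set limit, or well fluorescence over plate mean plus 4 SD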;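 note: Nile Red retained in pooled yeast measured as flow cytometry median fluorescence; 0% = buffer negative control and 100% = Enniatin B positive control; higher means more Nile Red kept so more efflux inhibition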
SUMO Mot1 rescue: yeast Mot1-301 growth rescue at high temperature, primary screen, SUMOylation pathway inhibitor project, S. cerevisiae, ATP luminescence, 38.5C; S. cerevisiae Mot1-301 growth rescue; percent above DMSO median, 100 means doubled; growth rescue, % at 18.8 µM; 1% of 320,000 active;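 active = every valid replicate shows activation above 250% relative to neutral control wells; inactive = the rest, any valid replicate at or below 250%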;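 note: OY570 slx delta 5 strain wells were the positive control but not used for scaling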
ATG4B inhibitor: ATG4B protease inhibitors, primary screen, biochemical, fluorescence, uHTS; Cysteine protease ATG4B (Homo sapiens), Q9Y4P1; ATG4B cleavage of LC3-PLA2, NBD-HPC fluorescence, 1 h; inhibition, % at 8.33 µM; 0.51% of 340,000 active; in the data active = inhibition above about 40%
Target sequence (Q9Y4P1 whole entry, looked up): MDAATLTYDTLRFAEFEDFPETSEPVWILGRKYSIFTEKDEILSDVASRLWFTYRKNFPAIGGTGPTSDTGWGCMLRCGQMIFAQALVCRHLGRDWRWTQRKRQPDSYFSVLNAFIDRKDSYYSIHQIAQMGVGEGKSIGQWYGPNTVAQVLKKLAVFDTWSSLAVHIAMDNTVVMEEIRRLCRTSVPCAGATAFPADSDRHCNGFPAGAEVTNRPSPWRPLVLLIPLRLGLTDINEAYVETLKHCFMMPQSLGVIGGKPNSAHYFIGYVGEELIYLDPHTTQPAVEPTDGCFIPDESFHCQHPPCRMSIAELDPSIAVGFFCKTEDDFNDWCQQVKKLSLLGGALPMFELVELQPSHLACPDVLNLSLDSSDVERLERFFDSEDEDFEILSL
AI-2 QS modul: Vibrio harveyi AI-2 quorum sensing modulators, primary screen, JMH597 strain, luminescence/OD600 ratio; Vibrio harveyi JMH597 AI-2 luminescence/OD600 ratio, 9 h; hits give low values; strain lacks LuxN and CqsS sensors; 0 = neutral-control median; activity change, % at 7.5 µM; 0.4% of 300,000 active; in the data active = activity change below about -75%, passing the limit was not always enough; inconclusive = no clear call, values can overlap the other calls;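 note: luminescence divided by OD600 gain over 9 h not by final OD600 alone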
* = called active by the depositor; ? = inconclusive; . = no result shown.

SMILES	V-ATPase pHluor	Efflux pump inh	SUMO Mot1 rescue	ATG4B inhibitor	AI-2 QS modul
COc1ccc(OC)c(NC(=O)c2ccno2)c1	-1	0	5	-9	30
CCOC(=O)c1c(C)c(C(=O)Nc2cc(OC)ccc2OC)c(C)n1CC	15*	0	10	-2	19
COc1cccc(CN2CCC(n3nccc3NC(=O)CCCc3ccccc3)CC2)c1	-1	0	92	-3	-81*
O=C(O)c1ccc(N/N=C/C(Br)=C/c2ccccc2)cc1	4	0	0	1	-94*
Oc1ccc(-c2csc(Nc3ncccn3)n2)c(O)c1	15*	0	105	1	22
CCOc1ccc(S(=O)(=O)Nc2ccc3c(c2)c2c(n3S(=O)(=O)c3ccc(OCC)cc3)CCCC2=O)cc1	.	-3	877*	.	22
Cc1cccc(NC(=O)/C=C/c2ccc([N+](=O)[O-])s2)c1	0	0	-6	-7	14
Cc1ccc(OCC(=O)O)c(-n2nc3ccccc3n2)c1	-1	0	340*	-7	3
O=C(CCSCc1ccc(Cl)cc1)NCCc1ccccc1	-3	0	23	5	13
Cc1c(Cl)cccc1NC(=S)N=Nc1c(O)n(CN2CCOCC2)c2ccccc12	1	29*	365*	6	44
Cc1cc(=O)[nH]c(N2CCN(C(c3ccccc3)c3ccccc3)CC2)n1	19*	0	-8	-2	18
COc1cccc(/C=N/Nc2nc(-c3cccnc3)nc3ccccc23)c1	-2	0	314*	0	10
O=C(NC(=S)NNC(=O)c1ccco1)c1ccc(Br)cc1	-2	0	-17	0	-128*
O=C(NNC(=O)c1cc(Br)c(Br)s1)c1csc(N2CCOCC2)n1	-1	0	347*	1	17
CSc1cccc(NC(=O)c2cccc3cccnc23)c1	0	0	-26	-11	18
CCCCNCCOCCSc1ccc(Cl)cc1	4	0	110	8	8
Nc1nc2ccc(Oc3ccccc3)cc2s1	0	.	.	1	-81*
O=C(NCc1ccccn1)C(=O)NCc1ccccn1	-1	0	295*	13	3
CC(NC(=O)/C(C#N)=C/c1ccc([N+](=O)[O-])o1)c1ccccc1 (stereo not given)	94*	1	146	-9	?
COc1cc(C2(c3ccc(O)c(OC)c3)C(=O)Nc3c(C)cc(Br)cc32)ccc1O	0	0	79	-2	-8
COc1ccc2c(c1)OC[C@H]1[C@H]2N2C(=O)c3cc(OC)ccc3NC(=O)[C@@]2(C)[C@H]1c1ccccc1	-2	.	356*	-10	.
Cc1cc(NC(=O)c2ccc([N+](=O)[O-])o2)ccc1NC(=O)c1ccco1	-1	.	.	-6	-94*
COc1ccc(N2C(=O)N3[C@H](c4ccc(Cl)cc4)[C@@H]4C(=O)N(C5CCCCC5)C(=O)[C@@H]4[C@]3(Cc3ccc(Cl)cc3)C2=O)cc1	1	0	11	11	23
Cc1nc(COC(=O)c2ccc(S(=O)(=O)N3CCCC3)cc2)cs1	-1	0	-13	-14	5
O=C(NNc1nc2cc3c(cc2s1)OCO3)c1cccc(F)c1	0	0	93	-8	-88*
SMILES	V-ATPase pHluor	Efflux pump inh	SUMO Mot1 rescue	ATG4B inhibitor	AI-2 QS modul
Cc1ccc(S(=O)(=O)Nc2nc(-c3ccc(F)cc3)cs2)cc1	3	0	229	3	-92*
COC(=O)C1C2CC3c4[nH]c5cc(OC)ccc5c4CCN3CC2CC(OC2CCCCO2)C1OC (stereo not given)	0	.	.	.	.
O=C(O)c1ccc(N/N=C/c2cccc(C(F)(F)F)c2)cc1	-1	0	5	-4	-93*
O=C(NCCCN1CCCC1=O)c1cncc(Br)c1	-7	0	0	3	40
O=C(N/N=C/C(Br)=C/c1ccccc1)C(O)c1ccccc1 (stereo not given)	0	0	-36	-9	-8
Cc1ccc(NC2(C#N)CCCC2)cc1	-3	.	.	-1	.
CCOC(=O)c1nc2ccccc2nc1C	3	0	3	-2	15
CC(CO)NS(=O)(=O)c1cc(Cl)ccc1F (stereo not given)	4	.	.	.	.
COc1ccc(OCC(=O)Nc2ccc(N3CCN(C(=O)c4ccccc4)CC3)c(Cl)c2)cc1	1	2	-28	-1	29
Cc1ccc(N/N=C/c2cccnc2)cc1	-2	0	289*	7	32
O=C1CC(N2CCC(Cc3ccccc3)CC2)C(=O)N1CCc1ccccc1 (stereo not given)	10*	0	3	-14	6
CCCN1CNC(=S)N(CC2CCCO2)C1 (stereo not given)	-3	0	-18	8	0
CN(CC(=O)NCC1CCCCC1)CC(=O)Nc1ccccc1Br	0	0	-11	-1	.
O=C(CO/N=C/c1ccc(Cl)cc1Cl)NNC(=O)c1ccc(Cl)cc1Cl	-1	0	-2	-13	-88*
O=c1nc(N/N=C/c2ccccn2)cn[nH]1	0	0	-14	8	-88*
CCCCOC(=O)Oc1ccc2c(=O)c(Oc3cccc(C)c3)coc2c1	-2	0	-21	13	-77*
Nc1nonc1C(=O)NCCNC(=O)c1cccc(Cl)c1	8	0	-24	3	11
Cc1ccc(S(=O)(=O)NC(=O)COc2cc(C)ccc2C(C)C)cc1	1	0	200	-2	4
[N-]=[N+]=CC(=O)C(O)(c1ccccc1)C(Cl)c1ccccc1 (stereo not given)	-1	0	301*	1	-11
O=C(COC(=O)c1c[nH]c(=O)[nH]c1=O)Nc1ccccc1Br	-1	0	808*	2	0
O=C(N/N=C/c1cc(Br)ccc1O)c1ccncc1	-3	0	4	-7	-94*
Cc1ccc(Nc2cc(C)nc(NCc3ccccc3)n2)cc1	5	0	-27	25	-92*
Oc1[nH]c(=S)sc1/C=C1\C(c2ccccc2)=Nc2ccccc21	-2	0	-4	99*	31
Oc1ccc(-c2csc(Nc3ncccn3)n2)cc1O	3	.	.	3	13
COc1ccc(-c2nc(CN3CCC(C(=O)NC4CCCc5ccccc54)CC3)c(C)o2)cc1OC (stereo not given)	13*	.	.	6	.
CC(O)CC(C(=O)NNc1ccccc1)C(=O)NNc1ccccc1 (stereo not given)	0	0	606*	-2	11
Cc1ccc([C@@H]2CC=C(C(=O)O)[C@H](c3ccc(F)cc3)N2S(=O)(=O)c2ccccc2C)cc1	1	0	190	1	.
